Over roughly 25,000 sequences, “ln(normalized median fluorescence intensity)” has its median near 7.1; the highest 2% begin near 10. For the sample, the highest values were picked, then their nearest neighbours and some sequences at random.
test system: PfSIP2 AP2 domain 1 (GST-tagged); test: gcPBM binding intensity (ln(normalized median fluorescence intensity)); higher = stronger DNA binding
How it was run: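 Plasmodium falciparum DNA-binding domains carrying a GST tag were expressed in E. coli and applied for 1 h, at about 25 μg on average, to an Agilent 4 × 180k array. The array held primer-extended double-stranded 36-bp intergenic genomic probes together with negative controls, and binding took place in 1× PBS with 1% milk, 0.2 mg/ml BSA, 0.5% salmon testes DNA and 0.03% Triton X-100. An Alexa488 anti-GST antibody detected bound protein, and the array was scanned at 488 nm. Binding intensity is taken as the highest Masliner-normalised natural-log median intensity across replicate spots of either probe orientation.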

Row | Sequence | gcPBM binding intensity (ln)
1 | TAAAATATATAAAACTGTACATTTTAAAGGCACAAC [XGTACX_site8342] | 7.55
2 | AAGAACAAATATGAGGTGCAACACAATATATTATTA [GTGCAC_site9965] | 10.5
3 | TAATTAGCATAATACACATGCATACATTTATATATA [TGCATGCA_site542] | 7.01
4 | TACACAAATATATATATATATATATATATATATATA [XGTACX_negctrl_site305] | 9.89
5 | TATATATTTCGGTGTGCACACTTTTTATTTTTATCC [CACACA_site1726] | 8.4
6 | TAAATGTTTCTCAAAAGTACACATGTGATATTTCTT [XGTACX_site2065] | 6.84
7 | CATCATCTTTTAAAGGTGCATAATAATATTGTTAAT | 11.1
8 | GTTCATTCATTTTAATGTACAAATTTAACTTTTTCT [XGTACX_site680] | 6.91
9 | TATTAATATATAGTAGTGCAATAAAGATATACTGAA | 8.3
10 | ACAAAAAAATAAGGTGCACACAAAAAAAAAAAAAAA [CACACA_site8171] | 12
11 | CACGCGCACCAACACACACACACACCCATATATATA [CACACA_site2204] | 10.6
12 | TGCACGCACAGACACACACACAACTAAAAAATAATG [CACACA_site7250] | 7.33
13 | TGATATTATATTGTGATGCACTTTAAAAATATAAAG [GTGCAC_site9509] | 10.3
14 | TACGTAATAATATGCACACAAATAAACTTTATAAAT [CACACA_site3501] | 8.22
15 | TTTTATAAACAGAGGGGTACGGGAAAAAAAAAAAAA [XGTACX_site1480] | 7.11
16 | GAAGTTAGTGTTGACTGTACATATATATGTATATAT [XGTACX_site7243] | 7.21
17 | TATATATAATATACATGTACAAATGTATTTAAAAAT [XGTACX_site6090] | 7.07
18 | AAAAAAAAAAAAAACACACACACACGCACATATACA [CACACA_site7288] | 7.66
19 | ATGTAAGTTGTGCATTCACACACATATATATATATA [CACACA_site9086] | 9.26
20 | ACATATTATATATGTGTGCACATATATATATATTTA [GTGCAC_site9591] | 8.7
21 | ATTTTTTAAATTTAAACACACATTTTGTATATGTTT [CACACA_site1654] | 7.02
22 | AATGACTACATAATAGTGCAATATTAAAGAAAATTA | 8.55
23 | GCAAAGCACAAATATGCATGTAGATATAGAATAATG [TGCATGCA_site382] | 7.68
24 | AATATTTCTCATTTTGTGCACTGAAAAATGTAATAT | 10.2
25 | AATATAAATAAAAACACACACAATGGTACATATATA [CACACA_site3671] | 7.02

Row | Sequence | gcPBM binding intensity (ln)
26 | CCGTATATTTTATATAGTACTCATCATATATTTTTA [XGTACX_site5560] | 6.96
27 | AATGTACACCCACCCACACACAAACAAATATATATA [CACACA_site5521] | 7.62
28 | ATATTATATAATAATGCATGCACCTTATTTTCATTT [TGCATGCA_site405] | 11.3
29 | TGCTTTTCTTTTTGCACACTTATGCATATATATATA [CACACA_site2583] | 9.5
30 | GTAATATTAAAATATACACACATAGAATATATATAT [CACACA_site4391] | 8.8
31 | AGGATTATATATTAATGTACCCGCGTTAATTTTTTT [XGTACX_site2878] | 6.82
32 | ATAAATAAAACAACAGTGCAATAAAATTAGTTGAGG | 7.5
33 | TCTTACGGATTCATTGTGCACATATATATATATATA [GTGCAC_site9896] | 9.46
34 | TATTTTTATTATATGGTGCATATATACATACATATA | 10.4
35 | ACTAATAACAAAAGCTTGCACTTTTTTTTTCCTAAT | 7.82
36 | AACTATTTTATTATATGTACTTACGAATTTATAAAA [XGTACX_site5262] | 7.04
37 | TTTTTTAAATATTAAAAATGGGATCTTATAACATAT [GTGCAC_negctrl_site666] | 6.91
38 | GTGTAATATGAAATGTGTACACACGCACACACAAAA [XGTACX_site6180] | 7.6
39 | AACATATTGGATTTAGTGCACATATATATCATAATA | 10.3
40 | GAAAATTTAAAAAGAGTGCATTATATGTTTGAATAT [GTGCAC_site9564] | 9.18
41 | ATTATATAACAAAATAGTACATATATTTATTACATC [XGTACX_site336] | 6.99
42 | TAGCTGTTCAAAAAATGTACATATATAATATATATA [XGTACX_site5842] | 7.49
43 | TACTATAACCCACATACACACAAAAAAAAAAAAAAA [CACACA_site4454] | 7.11
44 | ATATCATTTTCCTGCACACATAAATTTATATAATAT [CACACA_site1048] | 7.82
45 | ATAAATATTGGGTGCACACACATAATATATATATAT [CACACA_site2272] | 12.2
46 | AAAAATATAATATAATGTACACATAAACAAAAAAAA [XGTACX_site3658] | 7.04
47 | TACAAAAAAGAAGATATTCAAACAAAAACAAAAAAA [CACACA_negctrl_site1126] | 6.8
48 | TTTAGTGAGTTTGTTGTGCACTGAAAAAATTACAAT | 10.5
49 | ATTTTTTTTTTTTTTTGTACGAATAATATGTATGAA [XGTACX_site5318] | 7.12
50 | GTAAATATTAATAAAAGTACATATGTAGCATATGGA [XGTACX_site5219] | 7.09

Row | Sequence | gcPBM binding intensity (ln)
51 | AAAAAAAAAACATACACACACACAAATATTTATATA [CACACA_site437] | 6.94
52 | TTTTTTTCTAATTATGCACACATATCAAAATATTCA [CACACA_site8886] | 10.3
53 | ACCTACACAAGCATTAAACACACAAAAGGGATACTT [CACACA_site8273] | 7.18
54 | CACCCTTTGTTTTAGAGTACATATGTATATACGTAA [XGTACX_site7964] | 7.53
55 | TTTTTTTTTATAAGGTGTACGTAAAATGTGTAGGTC [XGTACX_site3585] | 8.36
56 | AAAAAAAAAATACAGGTGCAATAAGAAAAAAATGGT | 10.2
57 | AAAAAAAGAAAAATTGCACACACTTATAAAAATATA [CACACA_site4014] | 6.99
58 | GTGTTAATTTTAAATTGTACAAAATTTATATGATTT [XGTACX_site348] | 7.19
59 | CACCCTTTACACAAGGTGCATACTTTATTATATTTT [GTGCAC_site9778] | 10.6
60 | CGCATATTTTATGTTTGTACTCATATGAATATCATA [XGTACX_site4717] | 6.97
61 | TTTTAAGGTGTGAAGGTGCAAAAAGGTAAATAGGAA | 10.8
62 | TAAATATATAAATACACACAAACATACATATATATA [CACACA_site4050] | 7.55
63 | ATTATTTGTAATATAACACACACAAAAAAAGACTCG [CACACA_site8487] | 7.1
64 | AAAAAAAAAAAAAGTGCACACATAAAAATATGATCT [CACACA_site8090] | 11.2
65 | TAATGATAAATACATACACACAAAAAATGATATATA [CACACA_site7258] | 6.86
66 | GTTTAACTGTTTTATACACACAATGTATACAATAAA [CACACA_site2959] | 7.02
67 | AAATATAATATACAAAGTACTTTTTCATCTTATATA [XGTACX_site8771] | 6.84
68 | CCAGTGTGCACCTTGCGTACATATTAAATTAATTAA [XGTACX_site3729] | 12.2
69 | TTTAGTTTTTATATAGCACACATATTGTGATTATGT [CACACA_site8316] | 6.96
70 | TCCATCCACATATATGTACACACATATATATATATA [CACACA_site8970] | 9.43
71 | CATACACATTTCATATGTACATAGATTGAAGGGAAG [XGTACX_site116] | 7.21
72 | AGTGTGTGTAATAAAGTGCATTAAAAATGACACGTA | 8.55
73 | ATGTATATAATATTATGTACATATATGAAATATTTT [XGTACX_site8168] | 7.02
74 | TATATATATATGTGCACACATATATAATATGTATAA [CACACA_site715] | 9.37
75 | ATTTATATATATGTATGTACGTATGTGTGTATATGT [XGTACX_site7587] | 7.73

Row | Sequence | gcPBM binding intensity (ln)
76 | AGATATATATATAGGTGTACTGGAATGAAATTGTTT [XGTACX_site8200] | 6.94
77 | TATATCTGTTTATATTGTACACATATATATATATAT [XGTACX_site714] | 9.28
78 | AGATATTATAATTAATGTACAAAAAGAAAAAATAGA [XGTACX_site8964] | 7.04
79 | CATTTTATTCTATATGCATGTTAAAAAATGTGTTGA [TGCATGCA_site128] | 7.12
80 | TTACGAATTACATATTGTACATATGCACAATTTTAA [XGTACX_site6802] | 7.4
81 | AATCATTTATTGATGGTGCAATATACCATCTAATGA [GTGCAC_site9440] | 9.44
82 | ATTATATATAAGAAGAGTACTGAATATGTGCAATAT [XGTACX_site4471] | 7.43
83 | TTTATATTTATGATGGGTACACAAAATTTTACCCAT [XGTACX_site1504] | 6.96
84 | AAAAATAATCATTAGGTGCAAAAAATATATATATAT [GTGCAC_site9631] | 9.96
85 | ATATATTTTTATGTAGTGCATTTAAATAATAAATGC | 8.42
86 | TACATATATTTTTATACATGCATAACTTAGGACTTT [TGCATGCA_site113] | 7.07
87 | TGTATAAAAAACTAATGTACAAATGACAAGATATCT [XGTACX_site4600] | 6.9
88 | TATATACATGTGAGAGTGCATATAGACATAAAAAAT | 8.96
89 | ATTTCATATGGTCAACGTACTCATGCATCCCTCCTT [XGTACX_site437] | 6.86
90 | AAAAAAAAAAAAAAAAAAAAAAAAATATATAATTTA [CACACA_negctrl_site583] | 8.71
91 | ATAATATATGTATGTATGCACTTTTATTATTTTTTT | 8.01
92 | TTTTTTTTTTTTTTGGTGCGTTTATATATAAATATA | 8.81
93 | AATATTTATGGGTGCACACAAACATACATATATATA [CACACA_site3395] | 11.8
94 | ATATATAATTAATTTTGTACACATAAAAAAAAAAAT [XGTACX_site6647] | 7.25
95 | TTTATTTTTTACCAAGTGCAATATATTATAATAATA | 7.77
96 | CACATAAAATAAGGTGCATGCAAACGAGAAAATAAA [TGCATGCA_site75] | 11
97 | AACAAAGAAAATACATGTACAAAAAATATTAACGAA [XGTACX_site287] | 7.22
98 | ATTATTTTTCTATGTGTGCACGTGTGGAATGTGTCT [GTGCAC_site9507] | 10.3
99 | TATCATGTTTTTATGGTGCATGAAATCACACATTGA | 9.32
100 | ATCAAAATTGTCATTACACACCTTTATTTTTATAAT [CACACA_site5071] | 7.12

Source: the supplement of paper PMC11417369
